# Test results: the supplement of paper PMC11001985
# Values without a mark were called inactive.
# Compound: C#CCNC(=O)CCSSCCC(=O)NCCc1ccc(C=O)c(C=O)c1
# Assay: lysine labeling ratio R10:1 (500 µM / 50 µM probe), SILAC-ABPP in living cells; higher = lower intrinsic lysine reactivity toward the probe, active = 2 or less
# Settings: HeLa; probe concentrations 500 vs 50 µM
# Procedure, shortened: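 Living SILAC light and heavy HeLa cells in PBS at room temperature were treated with an alkyne-tagged, disulfide-linked lysine probe at 50 µM or 500 µM, with forward and reverse label swaps. The mixed lysates were clicked to biotin-azide, digested with trypsin, captured on neutravidin, released with DTT, alkylated and run by LC-MS/MS on a TIMS-TOF Pro. R for each lysine is the filtered median high-probe/low-probe MS1 peptide ratio, taken again as the median over forward and reverse replicates. Any value above 20 is set to 20.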
# Chain of UniProt P17301 (P17301 whole entry): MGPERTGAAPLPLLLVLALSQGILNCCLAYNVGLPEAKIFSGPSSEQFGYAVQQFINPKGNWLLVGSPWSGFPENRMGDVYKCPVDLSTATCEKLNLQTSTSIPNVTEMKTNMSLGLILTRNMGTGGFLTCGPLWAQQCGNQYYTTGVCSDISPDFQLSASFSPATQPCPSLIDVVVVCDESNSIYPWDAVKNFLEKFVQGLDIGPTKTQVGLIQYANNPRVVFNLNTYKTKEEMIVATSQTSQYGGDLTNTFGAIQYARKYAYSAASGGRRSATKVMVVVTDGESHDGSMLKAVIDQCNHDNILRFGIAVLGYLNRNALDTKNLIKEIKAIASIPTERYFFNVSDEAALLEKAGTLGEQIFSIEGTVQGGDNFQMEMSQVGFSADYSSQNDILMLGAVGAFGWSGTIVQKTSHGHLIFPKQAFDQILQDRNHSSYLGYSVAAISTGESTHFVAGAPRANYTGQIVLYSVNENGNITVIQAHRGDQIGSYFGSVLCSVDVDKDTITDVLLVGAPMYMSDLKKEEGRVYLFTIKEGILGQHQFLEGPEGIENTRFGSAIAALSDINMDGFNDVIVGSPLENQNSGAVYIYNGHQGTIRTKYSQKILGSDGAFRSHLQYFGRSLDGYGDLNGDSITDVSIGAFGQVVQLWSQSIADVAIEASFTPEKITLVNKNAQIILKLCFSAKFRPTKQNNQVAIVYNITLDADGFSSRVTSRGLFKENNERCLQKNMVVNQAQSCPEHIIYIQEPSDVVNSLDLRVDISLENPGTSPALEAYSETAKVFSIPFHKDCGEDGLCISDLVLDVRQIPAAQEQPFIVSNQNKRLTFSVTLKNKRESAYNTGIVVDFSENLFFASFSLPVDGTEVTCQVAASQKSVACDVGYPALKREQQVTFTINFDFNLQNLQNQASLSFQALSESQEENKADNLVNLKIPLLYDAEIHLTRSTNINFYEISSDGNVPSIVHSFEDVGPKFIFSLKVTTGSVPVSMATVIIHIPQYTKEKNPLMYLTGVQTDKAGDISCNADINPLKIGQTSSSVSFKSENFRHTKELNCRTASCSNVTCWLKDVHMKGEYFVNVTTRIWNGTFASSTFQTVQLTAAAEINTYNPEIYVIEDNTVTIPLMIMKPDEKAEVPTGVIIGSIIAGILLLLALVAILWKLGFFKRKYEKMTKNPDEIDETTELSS
# Chain of UniProt P55290 (P55290 whole entry): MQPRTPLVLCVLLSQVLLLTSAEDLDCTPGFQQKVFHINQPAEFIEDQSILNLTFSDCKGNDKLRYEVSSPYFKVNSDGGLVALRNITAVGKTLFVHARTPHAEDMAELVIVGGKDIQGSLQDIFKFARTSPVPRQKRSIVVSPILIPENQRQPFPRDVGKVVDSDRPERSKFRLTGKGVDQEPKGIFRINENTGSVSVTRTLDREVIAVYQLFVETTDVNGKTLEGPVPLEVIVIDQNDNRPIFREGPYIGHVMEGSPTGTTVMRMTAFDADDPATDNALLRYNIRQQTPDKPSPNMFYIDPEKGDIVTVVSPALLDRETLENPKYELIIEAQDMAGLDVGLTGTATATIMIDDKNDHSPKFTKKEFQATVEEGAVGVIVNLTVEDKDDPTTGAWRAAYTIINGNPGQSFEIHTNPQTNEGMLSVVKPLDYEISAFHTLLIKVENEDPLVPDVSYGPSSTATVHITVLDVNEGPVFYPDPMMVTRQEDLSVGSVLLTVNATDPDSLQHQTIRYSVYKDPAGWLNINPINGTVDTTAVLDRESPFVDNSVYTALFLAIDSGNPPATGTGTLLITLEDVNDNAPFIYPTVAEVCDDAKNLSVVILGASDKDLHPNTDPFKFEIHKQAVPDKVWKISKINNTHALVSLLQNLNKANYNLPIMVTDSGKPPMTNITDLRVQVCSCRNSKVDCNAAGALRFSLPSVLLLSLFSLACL
# Chain of UniProt P40227 (P40227 whole entry): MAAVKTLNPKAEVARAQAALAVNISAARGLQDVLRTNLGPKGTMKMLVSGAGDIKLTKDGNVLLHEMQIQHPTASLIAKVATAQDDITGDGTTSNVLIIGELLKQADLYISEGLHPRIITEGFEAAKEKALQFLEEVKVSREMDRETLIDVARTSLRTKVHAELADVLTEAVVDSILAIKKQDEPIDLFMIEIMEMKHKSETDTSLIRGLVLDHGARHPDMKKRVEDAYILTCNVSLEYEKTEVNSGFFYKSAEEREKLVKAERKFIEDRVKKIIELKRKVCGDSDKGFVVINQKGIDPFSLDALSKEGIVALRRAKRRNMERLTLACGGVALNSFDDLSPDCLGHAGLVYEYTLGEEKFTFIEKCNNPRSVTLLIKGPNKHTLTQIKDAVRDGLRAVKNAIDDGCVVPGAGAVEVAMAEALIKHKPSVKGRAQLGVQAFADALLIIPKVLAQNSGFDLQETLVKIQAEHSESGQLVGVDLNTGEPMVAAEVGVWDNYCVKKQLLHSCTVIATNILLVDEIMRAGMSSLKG
# Chain of UniProt P35579 (P35579 whole entry): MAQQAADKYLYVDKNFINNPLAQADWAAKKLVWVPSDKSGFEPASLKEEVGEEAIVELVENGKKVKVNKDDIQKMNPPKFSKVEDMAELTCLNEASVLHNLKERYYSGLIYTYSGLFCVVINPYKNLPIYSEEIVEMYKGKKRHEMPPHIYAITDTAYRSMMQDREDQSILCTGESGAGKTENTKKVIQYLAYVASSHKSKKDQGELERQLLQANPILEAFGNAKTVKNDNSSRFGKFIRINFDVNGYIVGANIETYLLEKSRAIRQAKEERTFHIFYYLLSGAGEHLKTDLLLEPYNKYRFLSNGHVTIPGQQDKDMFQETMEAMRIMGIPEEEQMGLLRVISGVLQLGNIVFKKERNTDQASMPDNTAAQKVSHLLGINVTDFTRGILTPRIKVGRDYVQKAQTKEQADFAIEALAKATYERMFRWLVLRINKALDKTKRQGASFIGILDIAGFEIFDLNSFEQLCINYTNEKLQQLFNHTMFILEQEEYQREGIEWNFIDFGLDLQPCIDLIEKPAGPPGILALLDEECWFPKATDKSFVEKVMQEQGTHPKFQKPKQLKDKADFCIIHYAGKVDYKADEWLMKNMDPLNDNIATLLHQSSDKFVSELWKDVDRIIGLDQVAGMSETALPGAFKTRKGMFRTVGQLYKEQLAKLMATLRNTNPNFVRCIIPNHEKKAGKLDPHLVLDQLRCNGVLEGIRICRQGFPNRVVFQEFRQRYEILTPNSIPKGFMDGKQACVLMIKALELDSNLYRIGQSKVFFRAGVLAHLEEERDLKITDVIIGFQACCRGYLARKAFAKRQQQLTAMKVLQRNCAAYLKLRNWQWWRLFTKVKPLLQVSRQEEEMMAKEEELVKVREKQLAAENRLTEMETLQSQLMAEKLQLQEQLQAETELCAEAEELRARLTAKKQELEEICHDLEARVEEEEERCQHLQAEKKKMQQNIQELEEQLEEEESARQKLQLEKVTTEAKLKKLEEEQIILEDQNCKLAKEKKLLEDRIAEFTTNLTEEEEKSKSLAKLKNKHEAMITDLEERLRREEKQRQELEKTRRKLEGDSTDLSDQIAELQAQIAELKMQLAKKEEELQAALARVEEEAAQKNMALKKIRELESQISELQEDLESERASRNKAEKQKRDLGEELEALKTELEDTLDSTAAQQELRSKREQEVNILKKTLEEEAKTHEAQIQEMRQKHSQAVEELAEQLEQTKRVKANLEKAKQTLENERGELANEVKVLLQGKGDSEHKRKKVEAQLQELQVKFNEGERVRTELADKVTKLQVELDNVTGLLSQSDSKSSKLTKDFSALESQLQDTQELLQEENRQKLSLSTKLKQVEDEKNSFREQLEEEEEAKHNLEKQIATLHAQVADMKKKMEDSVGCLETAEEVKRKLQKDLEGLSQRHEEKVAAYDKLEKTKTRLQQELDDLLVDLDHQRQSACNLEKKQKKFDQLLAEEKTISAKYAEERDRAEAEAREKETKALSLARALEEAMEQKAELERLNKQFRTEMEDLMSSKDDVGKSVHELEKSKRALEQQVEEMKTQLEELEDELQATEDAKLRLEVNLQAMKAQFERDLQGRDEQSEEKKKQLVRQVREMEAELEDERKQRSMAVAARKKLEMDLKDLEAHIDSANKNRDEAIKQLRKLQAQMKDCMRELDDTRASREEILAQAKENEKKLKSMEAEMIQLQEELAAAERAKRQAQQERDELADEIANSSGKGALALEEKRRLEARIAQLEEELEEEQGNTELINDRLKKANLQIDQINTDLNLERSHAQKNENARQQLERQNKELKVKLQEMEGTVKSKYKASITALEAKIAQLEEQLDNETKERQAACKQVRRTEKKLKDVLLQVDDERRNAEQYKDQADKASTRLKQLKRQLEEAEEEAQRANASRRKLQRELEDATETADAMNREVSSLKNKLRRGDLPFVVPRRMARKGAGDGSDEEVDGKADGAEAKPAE
# Chain of UniProt P05787 (P05787 whole entry): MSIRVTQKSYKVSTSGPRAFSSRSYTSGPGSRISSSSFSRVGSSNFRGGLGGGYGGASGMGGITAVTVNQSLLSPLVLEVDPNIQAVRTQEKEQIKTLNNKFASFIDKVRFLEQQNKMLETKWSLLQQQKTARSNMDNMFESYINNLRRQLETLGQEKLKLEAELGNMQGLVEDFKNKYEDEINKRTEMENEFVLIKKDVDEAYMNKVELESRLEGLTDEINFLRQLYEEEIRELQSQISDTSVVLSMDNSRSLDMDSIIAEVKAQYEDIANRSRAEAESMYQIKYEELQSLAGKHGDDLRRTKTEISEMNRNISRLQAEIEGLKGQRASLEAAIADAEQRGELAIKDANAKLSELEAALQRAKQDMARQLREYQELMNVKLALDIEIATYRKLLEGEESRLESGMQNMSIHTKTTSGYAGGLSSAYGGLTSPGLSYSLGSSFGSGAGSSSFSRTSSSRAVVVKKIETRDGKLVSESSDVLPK
# Chain of UniProt P09382 (P09382 whole entry): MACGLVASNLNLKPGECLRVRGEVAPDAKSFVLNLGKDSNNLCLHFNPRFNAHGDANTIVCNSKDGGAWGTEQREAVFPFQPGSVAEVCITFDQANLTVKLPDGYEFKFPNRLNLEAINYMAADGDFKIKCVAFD
row,Target,lysine labeling ratio R10:1
1,ECE1 (lysine site: K676) (UniProt P42892),3.15
2,UniProt P05787 (lysine site: K483),2.46
3,NOTCH2 (lysine site: K1350) (UniProt Q04721),2.12
4,UniProt Q4KMG0 (lysine site: K149),1.47 (active)
5,MSN (lysine site: K3) (UniProt P26038),8.6
6,UniProt P60842 (lysine site: K238),1.54 (active)
7,ITGAV (lysine site: K360) (UniProt P06756),1.23 (active)
8,RTN4 (lysine site: K1066) (UniProt Q9NQC3),3.4
9,ARPC2 (lysine site: K186) (UniProt O15144),1.46 (active)
10,HSP90B1 (lysine site: K683) (UniProt P14625),4.36
11,SPTAN1 (lysine site: K1419) (UniProt Q13813),0.907 (active)
12,UniProt Q14574 (lysine site: K662),1.83 (active)
13,CDH13 (lysine site: K185) (UniProt P55290),4.74
14,ITGA2 (lysine site: K821) (UniProt P17301),3.08
15,LGALS1 (lysine site: K64) (UniProt P09382),3.47
16,MYH9 (lysine site: K1862) (UniProt P35579),2.81
17,COPA (lysine site: K1134) (UniProt P53621),2.48
18,FN1 (lysine site: K1050) (UniProt P02751),1.47 (active)
19,ITGA3 (lysine site: K620) (UniProt P26006),1.8 (active)
20,GPI (lysine site: K447) (UniProt P06744),2.73
21,NCL (lysine site: K545) (UniProt P19338),3.2
22,UniProt O60245 (lysine site: K484),1.3 (active)
23,CCT6A (lysine site: K251) (UniProt P40227),1.04 (active)
